In PubChem BioAssay AID1069 (NMMLSC, 2008):
The source made the active and inactive calls.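 How the source made its calls: active means high combined rank on largest and smallest cell-count-weighted shift across three tests, rank score above 45, floors 50 and 25 (some results past the limit were not filed as active); inactive means the rest.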

Assay: activators of LNCaP cell differentiation, retest, confirmation, side scatter shift, flow cytometry (AID 1069);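 further: LNCaP human prostate cancer cells in low-serum medium with charcoal-stripped FBS; percent of cells with raised granularity gated so DMSO controls show 10%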
Conditions: 4 d, stronger effect = higher value

SMILES	side scatter shift (at 100 µM)	side scatter shift (side scatter shift, at 10 µM) [%]
Cc1oc(-c2ccc(Cl)cc2)nc1CN1CCCC(C(=O)NCc2ccco2)C1 (stereo not given)	22.2% (inactive)	12.7
Cc1oc(-c2cccc(Cl)c2)nc1CN1CCC(C(=O)NCC2CCCO2)CC1 (stereo not given)	33.9% (inactive)	8.8
Cc1ccc(Cn2ccc(NC(=O)c3cc(-c4ccc(Br)cc4)on3)n2)cc1	23% (inactive)	10.6
CCN(CC)CCCNc1oc(-c2cccc(Cl)c2)nc1C#N	21.9% (inactive)	32.5
Cc1nc2ncnn2c(C)c1CCC(=O)NCCCN1CCN(c2cccc(Cl)c2)CC1	37.9% (inactive)	8.55
CCOC(=O)N1CCN(C(=O)C2CCCN(Cc3nc(-c4ccc(Cl)cc4)oc3C)C2)CC1 (stereo not given)	20% (inactive)	4.15
COc1ccc(-c2coc3c(CN4CCCCC4)c(O)c(CN4CCCCC4)c(O)c3c2=O)cc1	28.6% (inactive)	3.3
CCOC(=O)c1ccc(-c2n[nH]c(=O)c3ccccc23)cc1	10.7% (inactive)	3.3
Cc1ccccc1-c1nc(CN2CCC(C(=O)NCCCN3CC(C)CC(C)C3)CC2)c(C)o1 (stereo not given)	54.5% (active)	78.4
CCn1c(=O)cc(OCC(=O)NCCCN2CCN(c3cccc(Cl)c3)CC2)c2ccccc21	40% (inactive)	18.3
CCOc1ccc(-c2cc(C(=O)NCCCN3CCN(CC)CC3)c3ccccc3n2)cc1	28.2% (active)	73
Cc1cc(NC(=O)CSc2nnc(Cn3c(=O)sc4ccccc43)n2-c2ccccc2C)no1	26.5% (inactive)	8.25
Cc1ccccc1-c1nc(CN2CCCC(C(=O)NCCCN3CCOCC3)C2)c(C)o1 (stereo not given)	72.4% (active)	12.8
CCOc1ccc(-n2cc(C(=O)N3CCC(C)CC3)c3cc(OC)c(OC)cc3c2=O)cc1	16.3% (inactive)	18.7
COc1ccc(-c2oc3ncn(CCN4CCOCC4)c(=N)c3c2-c2ccc(OC)cc2)cc1	42.3% (inactive)	19.7
O=C(Cn1ccc2ccccc2c1=O)NCCC(=O)N1CCN(c2cccc(C(F)(F)F)c2)CC1	5.2% (inactive)	2.4
COc1ccc(OC)c(CNC(=O)CCNC(=O)Cn2ccc3ccccc3c2=O)c1	12.7% (inactive)	7.3
CCOC(=O)N1CCC(NC(=O)c2cc3c(-c4cccc(OC)c4)nn(C)c3s2)CC1	7.7% (inactive)	2.35
Cc1oc(-c2cccc(Cl)c2)nc1CN1CCCC(C(=O)NCc2ccco2)C1 (stereo not given)	50% (inactive)	5.55
N=c1n(CCO)c2ccccc2n1CCOc1ccc(Cl)cc1Cl	22.2% (inactive)	8.75
CCN1CCCC1CNC(=O)c1cc2c(-c3cccc(OC)c3)nn(C)c2s1 (stereo not given)	40% (inactive)	12.8
Cc1oc(-c2ccc(Cl)cc2)nc1CN1CCCC(C(=O)NCc2ccccn2)C1 (stereo not given)	26.5% (inactive)	6.45
COc1ccc(CCN2CCC(Nc3nc4ccccc4n3Cc3ccc(F)cc3)CC2)cc1	0% (active)	35.3
CN(CCNC(=O)C1CC(=O)N(c2ccc(F)c(Cl)c2)C1)Cc1ccccc1 (stereo not given)	62% (active)	3.65

SMILES	side scatter shift (at 100 µM)	side scatter shift (side scatter shift, at 10 µM) [%]
O=C(O)C1CCCCC1C(=O)Nc1cnn(Cc2ccccc2)c1 (stereo not given)	19% (inactive)	5.15
CCOC(=O)N1CCN(C(=O)C2CCN(Cc3nc(-c4ccccc4C)oc3C)CC2)CC1	30.6% (inactive)	5.15
CCN1CCN(CCNC(=O)C2CCN(Cc3nc(-c4ccc(Cl)cc4)oc3C)CC2)CC1	44.7% (active)	28.8
COc1ccc(-c2noc(CCC(=O)NCCCN3CCC(C)CC3)n2)cc1	23.8% (inactive)	4.9
Cn1c(=O)[nH]c(=O)c2c1nc(Br)n2CCCSc1nc2ccccc2o1	0% (inactive)	8
Cc1ccccc1-c1nc(CN2CCC(C(=O)NCc3ccco3)CC2)c(C)o1	41.1% (inactive)	3.2
Cc1oc(-c2ccc(Cl)cc2)nc1CN1CCCC(C(=O)NCCCN2CCOCC2)C1 (stereo not given)	42.9% (inactive)	16.6
CCOC(=O)N1CCC(NC(=O)c2cc3c(-c4ccc(Cl)cc4)nn(C)c3s2)CC1	22.5% (inactive)	6.9
CCc1ccc(-c2nc(CN3CCC(C(=O)NCCc4ccc(OC)c(OC)c4)CC3)c(C)o2)cc1	35.3% (inactive)	21
Cc1oc(-c2ccc(Cl)cc2)nc1CN1CCC(C(=O)NCc2cccnc2)CC1	30% (inactive)	5.8
O=C(NCCCN1CCN(c2cccc(Cl)c2)CC1)C1CCC(=O)N1Cc1ccccc1Cl (stereo not given)	33.3% (inactive)	11.4
Cc1oc(-c2cccc(Cl)c2)nc1CN1CCC(C(=O)NCc2cccnc2)CC1	28.9% (inactive)	8.3
O=C(CCCCCn1c(=O)[nH]c2ccccc2c1=O)NCCCN1CCN(c2ccccc2F)CC1	27.8% (inactive)	3
COc1ccc(CCn2c(=N)c(C(=O)NCc3ccco3)cc3c(=O)n4ccccc4nc32)cc1	59.4% (inactive)	4.85
COc1ccc(CN2C(=O)C(O)(CC(=O)c3c(C)n[nH]c3C)c3ccccc32)cc1OC (stereo not given)	9.9% (inactive)	6.45
Cc1oc(-c2ccc(Cl)cc2)nc1CN1CCC(C(=O)NCCCN2CCOCC2)CC1	41.7% (inactive)	27.7
Cc1ccccc1CN1CCN(CC(=O)NCCCN2CCN(c3ccc(F)cc3)CC2)C1=O	3.3% (inactive)	5.15
N=c1c(C(=O)NC2CCCC2)cc2c(=O)n3ccccc3nc2n1C1CCCC1	16.7% (inactive)	7.85
CCn1c(=N)n(CC(O)COc2cccc(C)c2)c2ccccc21 (stereo not given)	0% (inactive)	9.75
CCOc1ccc2ccccc2c1C(=O)N1CCN(c2ccccc2)CC1	21.1% (inactive)	1.7
O=C(NCCCN1CCN(c2cccc(Cl)c2)CC1)c1nc(-c2ccncc2)no1	36.1% (inactive)	2.15
COc1ccc(Cc2n[nH]c(=O)c3ccccc23)cc1OC	5.3% (inactive)	5.7
O=C(NCCCN1CCN(c2ccccc2F)CC1)C1CCC(=O)N1C1CCCCC1 (stereo not given)	8% (inactive)	4.05
COC(=O)C1=C(C)N=c2s/c(=C/c3cccs3)c(=O)n2C1c1cccs1 (stereo not given)	32.8% (inactive)	12.7

SMILES	side scatter shift (at 100 µM)	side scatter shift (side scatter shift, at 10 µM) [%]
COc1ccc(Cl)c(N2CCN(CCCNC(=O)Nc3ccc(C)cc3)CC2)c1	26.3% (inactive)	12
Cc1noc(/C=C/c2ccco2)c1S(=O)(=O)N1CCC(C(=O)N2CCc3ccccc3C2)CC1	54.6% (active)	7.3
Cc1cc(O)c(-c2cc(C(=O)Nc3ccc(S(=O)(=O)N4CCOCC4)cc3)[nH]n2)cc1C	5.6% (inactive)	9.8
c1ccc(OCCCn2nnc(-c3cccnc3)n2)cc1	15.4% (inactive)	3.1
Cc1cccc(-c2nc(CN3CCCC(C(=O)NC4CCCC4)C3)c(C)o2)c1 (stereo not given)	13.8% (inactive)	8.5
Cc1ccc2c(c1)c1c(n2CC(O)Cn2c(C)nc3ccccc32)/C(=N\O)CCC1 (stereo not given)	18.8% (inactive)	10.1
CCOC(=O)N1CCN(CC(=O)Nc2cc(C)nn2-c2nc3ccccc3s2)CC1	19.3% (inactive)	2.6
Cc1ccc(-c2noc(CCC(=O)NCCCN3CCN(c4ccc(F)cc4)CC3)n2)cc1	0% (inactive)	17.4
Cc1ccccc1-c1nc(CN2CCC(C(=O)N3CCN(c4ccccn4)CC3)CC2)c(C)o1	24.7% (inactive)	12.9
CN1CCN(CC(=O)Nc2ccc(Cl)cc2Cl)CC1	23.1% (inactive)	6.1
CCCS(=O)(=O)N1CCCC(C(=O)NCCCN2CCN(c3ccc(F)cc3)CC2)C1 (stereo not given)	8.2% (inactive)	12.3
CCOC(=O)C1=C(O)CCn2c1nc1ccccc12	18% (inactive)	3.3
COc1ccc(CCNC(=O)C2CCN(Cc3nc(-c4ccccc4F)oc3C)CC2)cc1OC	9% (inactive)	8.85
CCOc1ccc(NC(=O)COc2nsnc2N2CCCCC2)cc1	8.7% (inactive)	6.35
CCCN(CCC)CCNC(=O)C1CCN(Cc2nc(-c3ccc(Cl)cc3)oc2C)CC1	76.4% (active)	74
CCOC(=O)N1CCN(S(=O)(=O)c2ccc(C(=O)Nc3nc4ccccc4s3)cc2)CC1	11.7% (inactive)	5.15
CCCNC(=O)C1CN(S(=O)(=O)c2ccccc2)CCN1S(=O)(=O)c1ccccc1 (stereo not given)	13.3% (inactive)	8
Cn1c(=O)n(C)c2cc(CN3C(=O)OC(C)(C)C3(C)O)ccc21 (stereo not given)	7.1% (inactive)	2.45
O=C(c1ccc2c(c1)OCCO2)N1CCCCC1	7.7% (inactive)	8.05
COc1ccc(S(=O)(=O)CCC(=O)O)cc1	16.3% (inactive)	7.3
O=C(Nc1c(C(=O)N2CCOCC2)cnn1-c1ccccc1)c1ccco1	7.5% (inactive)	5.15
Cc1cc(=O)c2ccccc2[nH]1	11.2% (inactive)	2.3
